# From PubChem BioAssay (NCATS)
# Results filed as inconclusive are left out. Activity calls are given as the source filed them. The call rests on the fitted dose curve; in most records, active means well fitted cell-killing curve with a large enough effect; inconclusive means small, poorly fitted or top-dose-only effect, or effect the other way; inactive means flat fitted curve, though single readings scatter.
# Test system: CAOV3
# Test: Primary qHTS to identify gynecologic anti-cancer compounds using libraries of approved drugs and bioactive compounds (AID 1345084); further: nearly all actives have a fitted effect of over 55% in size
# Conditions: Gynecologic cancer cell panel viability, ATPlite luminescence, 48 h; series mostly up to 57.5 µM; activity change, negative = cytotoxicity: at the top concentration
# How it was run: (§1)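 Five-point cytotoxicity, 48 h drug exposure at 37 C, 5% CO2, on cells seeded 16 h beforehand. ATP content read by ATPlite luminescence.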
# On the % scale 0 is the no-effect control and ±100 the full control effect; potency means the concentration at half of the fitted maximal effect.
SMILES,"activity change, negative = cytotoxicity",Potency
O=C1OCCN1/N=C/c1ccc([N+](=O)[O-])o1,-6.19% (inactive),–
CCN(CC)CCOC(=O)C(c1ccccc1)C1CCCCC1 (stereo unspecified),-15.7% (inactive),–
CCCOC(C(=O)OC1CCN(C)CC1)(c1ccccc1)c1ccccc1,-4.86% (inactive),–
CCOc1ccc(Cc2nccc3cc(OCC)c(OCC)cc23)cc1OCC,-29.2% (inactive),–
COC1=CC(=O)C[C@@H](C)[C@]12Oc1c(Cl)c(OC)cc(OC)c1C2=O,-9.51% (inactive),–
O=C(COc1ccc(Cl)cc1)N1CCN(Cc2ccc3c(c2)OCO3)CC1,3.75% (inactive),–
C[C@]12CCC(=O)C=C1[C@@H]1C[C@@H]1[C@H]1[C@@H]3[C@@H]4C[C@@H]4[C@@]4(CCC(=O)O4)[C@@]3(C)CC[C@@H]12,26.6% (inactive),–
COc1cc2c(cc1OC)C(C(C(=O)N(CCc1ccc(OC)c(OC)c1OC)CCc1ccc(OC)c(OC)c1OC)c1ccccc1)=NCC2 (stereo unspecified),-0.673% (inactive),–
COCc1c(C(C)C)nc(C(C)C)c(/C=C/[C@@H](O)C[C@@H](O)CC(=O)O)c1-c1ccc(F)cc1,–,7.08 µM (active)
COc1cccc2c1C(=O)c1c(O)c3c(c(O)c1C2=O)C[C@@](O)(C(=O)CO)C[C@@H]3O[C@H]1C[C@H](N)[C@H](O)[C@H](C)O1,–,2.51 µM (active)
C=C1C[C@H]2[C@@H]3C=C(C)C4=CC(=O)CC[C@]4(C)[C@H]3CC[C@]2(C)[C@@]1(OC(C)=O)C(C)=O,-18.9% (inactive),–
CN(C)CC/C=C1\c2ccccc2Sc2ccc(Cl)cc21,-11% (inactive),–
COc1cccc(CCc2ccccc2OCC(CN(C)C)OC(=O)CCC(=O)O)c1 (stereo unspecified),-1.13% (inactive),–
CN1CCN(CCCN2c3ccccc3Sc3ccc(S(=O)(=O)N(C)C)cc32)CC1,-10.3% (inactive),–

# Test system: CASKI
# Test: as above
# Conditions: Gynecologic cancer cell panel viability, ATPlite luminescence, 48 h; series mostly up to 57.5 µM; activity change, negative = cytotoxicity: at the top concentration
# How it was run: as §1
SMILES,"activity change, negative = cytotoxicity",Potency
Cc1c(C)n(Cc2ccccc2)c2ccc(C(=O)OCCN(C)C)cc12,-26.9% (inactive),–
O=C1OCCN1/N=C/c1ccc([N+](=O)[O-])o1,-2.02% (inactive),–
CCN(CC)CCOC(=O)C(c1ccccc1)C1CCCCC1 (stereo unspecified),-2.1% (inactive),–
O=C(CCCN1CCC(O)(c2ccc(Br)cc2)CC1)c1ccc(F)cc1,-29.3% (inactive),–
CC(O)(P(=O)(O)O)P(=O)(O)O,-0.706% (inactive),–
CCCCOc1ccc(C(=O)CCN2CCCCC2)cc1,-2.23% (inactive),–
CCCOC(C(=O)OC1CCN(C)CC1)(c1ccccc1)c1ccccc1,2.04% (inactive),–
Oc1ccc(Cl)cc1Sc1cc(Cl)ccc1O,-2.28% (inactive),–
COC1=CC(=O)C[C@@H](C)[C@]12Oc1c(Cl)c(OC)cc(OC)c1C2=O,-11.1% (inactive),–
Oc1c(I)cc(I)c2cccnc12,-3.14% (inactive),–
C[C@H]1C[C@H]2[C@@H]3CCC4=CC(=O)C=C[C@]4(C)[C@@]3(Cl)[C@@H](O)C[C@]2(C)[C@@]1(O)C(=O)CO,-1.39% (inactive),–
O=C(COc1ccc(Cl)cc1)N1CCN(Cc2ccc3c(c2)OCO3)CC1,3.15% (inactive),–
Cc1cccc(C)c1NC(=O)CN1CCN(CCCC(c2ccc(F)cc2)c2ccc(F)cc2)CC1,-13.8% (inactive),–
C[C@]12CCC(=O)C=C1[C@@H]1C[C@@H]1[C@H]1[C@@H]3[C@@H]4C[C@@H]4[C@@]4(CCC(=O)O4)[C@@]3(C)CC[C@@H]12,-8.87% (inactive),–
CC1=C(C(=O)OC(C)C)C(c2cccc([N+](=O)[O-])c2)C(C(=O)OC2CN(C(c3ccccc3)c3ccccc3)C2)=C(N)N1 (stereo unspecified),0.2% (inactive),–
COc1cc2c(cc1OC)C(C(C(=O)N(CCc1ccc(OC)c(OC)c1OC)CCc1ccc(OC)c(OC)c1OC)c1ccccc1)=NCC2 (stereo unspecified),-5.13% (inactive),–
COCc1c(C(C)C)nc(C(C)C)c(/C=C/[C@@H](O)C[C@@H](O)CC(=O)O)c1-c1ccc(F)cc1,-28.1% (inactive),–
COc1cccc2c1C(=O)c1c(O)c3c(c(O)c1C2=O)C[C@@](O)(C(=O)CO)C[C@@H]3O[C@H]1C[C@H](N)[C@H](O)[C@H](C)O1,–,2 µM (active)
c1ccc(CNCCNCc2ccccc2)cc1,5.3% (inactive),–
C=C1C[C@H]2[C@@H]3C=C(C)C4=CC(=O)CC[C@]4(C)[C@H]3CC[C@]2(C)[C@@]1(OC(C)=O)C(C)=O,0.001% (inactive),–
CCN(CCCc1ccccc1)CCCc1ccccc1,-6.12% (inactive),–
O=C(CCN1CCC(c2ccccc2)C1)c1ccc2c(c1)OCCO2 (stereo unspecified),11.2% (inactive),–
CN(C)CC/C=C1\c2ccccc2Sc2ccc(Cl)cc21,-20.1% (inactive),–
COc1cccc(CCc2ccccc2OCC(CN(C)C)OC(=O)CCC(=O)O)c1 (stereo unspecified),-20.7% (inactive),–
CN1CCC(=C2c3ccccc3Sc3ccccc32)CC1,-23.5% (inactive),–
CN1CCN(CCCN2c3ccccc3Sc3ccc(S(=O)(=O)N(C)C)cc32)CC1,-17.6% (inactive),–
CC(=O)N/N=C/c1ccc([N+](=O)[O-])o1,15.5% (inactive),–
CN(C(=O)CN(CCO)CC(=O)N(C)C(C)(C)Cc1ccccc1)C(C)(C)Cc1ccccc1,-14.2% (inactive),–
CC(C)=CCC1C(=O)N(c2ccccc2)N(c2ccccc2)C1=O,9.51% (inactive),–

# Test system: Es-2
# Test: as above
# Conditions: Gynecologic cancer cell panel viability, ATPlite luminescence, 48 h; series mostly up to 57.5 µM; activity change, negative = cytotoxicity: at the top concentration
# How it was run: as §1
SMILES,"activity change, negative = cytotoxicity",Potency
Cc1c(C)n(Cc2ccccc2)c2ccc(C(=O)OCCN(C)C)cc12,2.45% (inactive),–
O=C1OCCN1/N=C/c1ccc([N+](=O)[O-])o1,-0.844% (inactive),–
CCN(CC)CCOC(=O)C(c1ccccc1)C1CCCCC1 (stereo unspecified),-0.423% (inactive),–
O=C(CCCN1CCC(O)(c2ccc(Br)cc2)CC1)c1ccc(F)cc1,-2.92% (inactive),–
CC(O)(P(=O)(O)O)P(=O)(O)O,1.83% (inactive),–
Clc1ccc2c(c1)CCc1cccnc1C2=C1CCNCC1,-36.7% (inactive),–
CCCOC(C(=O)OC1CCN(C)CC1)(c1ccccc1)c1ccccc1,-20.5% (inactive),–
COc1ccc(/C=C/C(=O)c2ccc(OC)cc2OC)cc1,-12.3% (inactive),–
COC1=CC(=O)C[C@@H](C)[C@]12Oc1c(Cl)c(OC)cc(OC)c1C2=O,-6.66% (inactive),–
C[C@H]1C[C@H]2[C@@H]3CCC4=CC(=O)C=C[C@]4(C)[C@@]3(Cl)[C@@H](O)C[C@]2(C)[C@@]1(O)C(=O)CO,-0.245% (inactive),–
O=C(COc1ccc(Cl)cc1)N1CCN(Cc2ccc3c(c2)OCO3)CC1,4.12% (inactive),–
Cc1cccc(C)c1NC(=O)CN1CCN(CCCC(c2ccc(F)cc2)c2ccc(F)cc2)CC1,-11.2% (inactive),–
C[C@]12CCC(=O)C=C1[C@@H]1C[C@@H]1[C@H]1[C@@H]3[C@@H]4C[C@@H]4[C@@]4(CCC(=O)O4)[C@@]3(C)CC[C@@H]12,-7.65% (inactive),–
CC1=C(C(=O)OC(C)C)C(c2cccc([N+](=O)[O-])c2)C(C(=O)OC2CN(C(c3ccccc3)c3ccccc3)C2)=C(N)N1 (stereo unspecified),2.05% (inactive),–
COc1cc2c(cc1OC)C(C(C(=O)N(CCc1ccc(OC)c(OC)c1OC)CCc1ccc(OC)c(OC)c1OC)c1ccccc1)=NCC2 (stereo unspecified),-0.0794% (inactive),–
COc1cccc2c1C(=O)c1c(O)c3c(c(O)c1C2=O)C[C@@](O)(C(=O)CO)C[C@@H]3O[C@H]1C[C@H](N)[C@H](O)[C@H](C)O1,–,10 µM (active)
c1ccc(CNCCNCc2ccccc2)cc1,2.42% (inactive),–
C=C1C[C@H]2[C@@H]3C=C(C)C4=CC(=O)CC[C@]4(C)[C@H]3CC[C@]2(C)[C@@]1(OC(C)=O)C(C)=O,5.58% (inactive),–
CCN(CCCc1ccccc1)CCCc1ccccc1,-3.79% (inactive),–
O=C(CCN1CCC(c2ccccc2)C1)c1ccc2c(c1)OCCO2 (stereo unspecified),-9.72% (inactive),–
CN(C)CC/C=C1\c2ccccc2Sc2ccc(Cl)cc21,-13.6% (inactive),–
COc1cccc(CCc2ccccc2OCC(CN(C)C)OC(=O)CCC(=O)O)c1 (stereo unspecified),-11.3% (inactive),–
CN1CCC(=C2c3ccccc3Sc3ccccc32)CC1,-21.7% (inactive),–
CN1CCN(CCCN2c3ccccc3Sc3ccc(S(=O)(=O)N(C)C)cc32)CC1,-18.5% (inactive),–
CC(=O)N/N=C/c1ccc([N+](=O)[O-])o1,-24.4% (inactive),–
CC(=O)c1ccc2c(c1)N(CCCN1CCC(CCO)CC1)c1ccccc1S2,-10.3% (inactive),–
CN(C(=O)CN(CCO)CC(=O)N(C)C(C)(C)Cc1ccccc1)C(C)(C)Cc1ccccc1,4.09% (inactive),–
CC(C)=CCC1C(=O)N(c2ccccc2)N(c2ccccc2)C1=O,3.22% (inactive),–
